Inconclusive results are not listed. A call without a number means that no potency is given here. Where a structure was tested more than once in an assay, its records may differ in their call. Active and inactive are the calls of the source. Unless noted, calls follow the shape of the dose curve; as a rule, active = well fitted curve in the direction sought with a large enough effect in the repeat runs; inconclusive = weak or mixed curves; inactive = no such curve, though single readings can be large; an effect the other way counts as inactive or inconclusive.
Assay: qHTS assay to identify small molecule agonists of the sonic hedgehog signaling (Shh) pathway - cell viability counter screen (AID 1259366); also: nearly all actives have a fitted effect of over 50% in size; also: potency is read from the fitted curve at half-maximal effect
Conditions: NIH/3T3 Gli1-Luc viability, CellTiter-Fluor, 24 h; series mostly up to 92.4 µM; viability change, negative = cytotoxic: at the top concentration
Method in brief: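 Cytotoxicity counter screen: CellTiter-Fluor reagent added after 23 h compound exposure, then 1 h at 37C and fluorescence read. Cells were 3T3 Gli1-Luc, seeded 2,000 per well and dosed 4 h post-plating.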

Compound | Potency | viability change, negative = cytotoxic
O=[N+]([O-])c1cc(C(F)(F)F)ccc1Cl | inactive | 
COCN(COC)c1nc(N(COC)COC)nc(N(COC)COC)n1 | inactive | 
CCCCCCCC(=O)O | inactive | 
CC(O)CNCC(C)O (configuration not stated) | inactive | 
C=CC(=O)NCOCCCC | inactive | 
CN=C(NC#N)NCCSCc1nc[nH]c1C | inactive | 
CCCN(CCC)C(=O)SCC | inactive | 
CC/C=C(\C(=O)N[C@@H]1C(=O)N2C(C(=O)OCOC(=O)C(C)(C)C)=C(COC(N)=O)CS[C@H]12)c1csc(N)n1 | inactive | 
N[C@@H](Cc1cc(I)c(Oc2ccc(O)c(I)c2)c(I)c1)C(=O)O | inactive | 
Cc1ccncc1 | inactive | 
CCCCCCCCO | inactive | 
Cc1nnc(NS(=O)(=O)c2ccc(N)cc2)s1 | inactive | 
NC(=O)NC(N)=O | inactive | 
CCCCCCCCCCCCCC(=O)O | inactive | 
CCc1cccc(CC)c1N | inactive | 
Cc1ccccc1Cl | inactive | 
Cc1cc(C)cc(O)c1 | 8.65 µM (active) and inactive | 
CC(C=O)Cc1ccc(C(C)(C)C)cc1 (configuration not stated) | inactive | 
CCOC(=O)c1ccc(O)cc1 | inactive | 

Compound | Potency | viability change, negative = cytotoxic
Nc1cccc(C(F)(F)F)c1 | inactive | 
CCCCC(CC)COC(=O)c1ccc(C(=O)OCC(CC)CCCC)cc1 (configuration not stated) | inactive | 
CCCOCC(C)O (configuration not stated) | inactive | 
CCCCC(=O)O | inactive | 
CC(=O)Nc1ccc(CC(=O)O)cc1 | inactive | 
CC(C)(CO)CO | inactive | 
OB(O)O | inactive | 
OCC(O)CS (configuration not stated) |  | 5.62% [at 42.5 µM] (inactive)
OC[C@H]1O[C@@H](Oc2ccc(O)cc2)[C@H](O)[C@@H](O)[C@@H]1O | inactive | 
COc1c2ccoc2cc2oc(=O)ccc12 | inactive | 
CO[Si](CCCNCCN)(OC)OC | 5.53 µM (active) and inactive | 
Nc1cccc(N)n1 |  | 11.9% (inactive)
CC(C)=CCC/C(C)=C/C=O | inactive | 
CCCCCCC(=O)O | inactive | 
CCCCCCCCCCCC(=O)N(C)CC(=O)O | inactive | 
O=[N+]([O-])c1ccccc1C(F)(F)F | inactive | 
O=c1c(O)c(-c2ccc(O)c(O)c2)oc2cc(O)cc(O)c12 | 30.9 µM (active) | 
Cc1ccc(C(C)C)cc1 | inactive | 

Assay: qHTS assay to identify small molecule antagonists of the sonic hedgehog signaling (Shh) pathway - cell viability counter screen (AID 1259367); also: nearly all actives have a fitted effect of over 55% in size; also: potency is read from the fitted curve at half-maximal effect
Conditions: NIH/3T3 Gli1-Luc viability, CellTiter-Fluor, 24 h; series mostly up to 92.4 µM; viability change, negative = cytotoxic: at the top concentration
Method in brief: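 After a 4 hr settling period, 3T3 Gli1-Luc cells were treated with DMSO-dissolved chemicals and conditioned medium, kept 24 hr at 37C in 5% CO2, and assayed for viability by CellTiter-Fluor fluorescence following 1 hr reagent incubation.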

Compound | Potency | viability change, negative = cytotoxic
O=[N+]([O-])c1cc(C(F)(F)F)ccc1Cl | inactive | 
COCN(COC)c1nc(N(COC)COC)nc(N(COC)COC)n1 | inactive | 
CCCCCCCC(=O)O | inactive | 
CC(O)CNCC(C)O (configuration not stated) | inactive | 
C=CC(=O)NCOCCCC | inactive | 
CN=C(NC#N)NCCSCc1nc[nH]c1C | inactive | 
CCCN(CCC)C(=O)SCC | inactive | 
CC/C=C(\C(=O)N[C@@H]1C(=O)N2C(C(=O)OCOC(=O)C(C)(C)C)=C(COC(N)=O)CS[C@H]12)c1csc(N)n1 | inactive | 
N[C@@H](Cc1cc(I)c(Oc2ccc(O)c(I)c2)c(I)c1)C(=O)O | inactive | 
Cc1ccncc1 | inactive | 
CCCCCCCCO | inactive | 
Cc1nnc(NS(=O)(=O)c2ccc(N)cc2)s1 | inactive | 
NC(=O)NC(N)=O | inactive | 
Nc1nc(N)c2nc(-c3ccccc3)c(N)nc2n1 |  | -14.6% (inactive)
CCCCCCCCCCCCCC(=O)O | inactive | 
CCc1cccc(CC)c1N | inactive | 
Cc1ccccc1Cl | inactive | 
Cc1cc(C)cc(O)c1 | 2.44 µM (active) and inactive | 
CC(C=O)Cc1ccc(C(C)(C)C)cc1 (configuration not stated) | inactive | 

Compound | Potency | viability change, negative = cytotoxic
CCOC(=O)c1ccc(O)cc1 | inactive | 
Nc1cccc(C(F)(F)F)c1 | inactive | 
CCCCC(CC)COC(=O)c1ccc(C(=O)OCC(CC)CCCC)cc1 (configuration not stated) | inactive | 
CCCOCC(C)O (configuration not stated) | inactive | 
CCCCC(=O)O | inactive | 
CC(=O)Nc1ccc(CC(=O)O)cc1 | inactive | 
CC(C)(CO)CO | inactive | 
OB(O)O | inactive | 
OCC(O)CS (configuration not stated) | inactive | 
OC[C@H]1O[C@@H](Oc2ccc(O)cc2)[C@H](O)[C@@H](O)[C@@H]1O | inactive | 
COc1c2ccoc2cc2oc(=O)ccc12 | inactive | 
CO[Si](CCCNCCN)(OC)OC | 15.6 µM (active) and inactive | 
Nc1cccc(N)n1 |  | 16.8% (inactive)
CC(C)=CCC/C(C)=C/C=O | inactive | 
CCCCCCC(=O)O | inactive | 
CCCCCCCCCCCC(=O)N(C)CC(=O)O | inactive | 
O=[N+]([O-])c1ccccc1C(F)(F)F | inactive | 
O=c1c(O)c(-c2ccc(O)c(O)c2)oc2cc(O)cc(O)c12 | 48.6 µM (active) and inactive | 
Cc1ccc(C(C)C)cc1 | inactive | 

Assay: qHTS assay to identify small molecule agonists of the sonic hedgehog signaling (Shh) pathway (AID 1259368; calls by dose curve;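 also: NIH/3T3-derived 3T3Gli1-Luc cells carrying a stable Gli1-driven firefly luciferase reporter; nearly all actives have a fitted effect of over 15% in size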)
Conditions: NIH/3T3 Gli1-Luc reporter, luciferase, 24 h; series mostly up to 92.4 µM; activity change: at the top concentration
Method in brief: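 Mouse fibroblast (NIH/3T3) reporter cells with stably integrated Gli1-Luc were treated 24 hr with compound; firefly luciferase luminescence served as the read-out.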

Compound | Potency
O=[N+]([O-])c1cc(C(F)(F)F)ccc1Cl | inactive
COCN(COC)c1nc(N(COC)COC)nc(N(COC)COC)n1 | inactive
CCCCCCCC(=O)O | inactive
CN=C(NC#N)NCCSCc1nc[nH]c1C | inactive
N[C@@H](Cc1cc(I)c(Oc2ccc(O)c(I)c2)c(I)c1)C(=O)O | inactive
Nc1nc(N)c2nc(-c3ccccc3)c(N)nc2n1 | inactive
CCc1cccc(CC)c1N | inactive
CC(C=O)Cc1ccc(C(C)(C)C)cc1 (configuration not stated) | inactive
CC(=O)Nc1ccc(CC(=O)O)cc1 | inactive
CC(C)(CO)CO | inactive
OB(O)O | inactive
OC[C@H]1O[C@@H](Oc2ccc(O)cc2)[C@H](O)[C@@H](O)[C@@H]1O | inactive
CO[Si](CCCNCCN)(OC)OC | inactive
Nc1cccc(N)n1 | inactive
CCCCCCC(=O)O | inactive
O=[N+]([O-])c1ccccc1C(F)(F)F | inactive
O=c1c(O)c(-c2ccc(O)c(O)c2)oc2cc(O)cc(O)c12 | inactive

From PubChem BioAssay (Tox21)
